Bioassay records from PubChem BioAssay.
cardiac RTF act: cardiac RTF calcium sensitization; P19429+P45379; IANBD-labeled TnC RTF fluorescence at EC20 calcium; 0% EC20 calcium, 100% full calcium; activation, % at 7.2 µM; hit rate 0.24% among 340,000;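 active = activation above the mean over all tested compounds plus 3 SD, cut at about 30% in these data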;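 note: rise in fluorescence read as greater calcium sensitivity of cardiac thin filaments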
RTF Ca sens inh: cardiac RTF calcium desensitization; P19429+P45379; IANBD-labeled cardiac RTF, Ca2+ fluorescence; inhibition, % at 7.15 µM; hit rate 0.12% among 340,000;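 active = inhibition above the mean inhibition of all tested compounds plus 3 SD, cut at about 17% in these data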;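 note: assay run at fixed EC70 calcium of 1.6 mM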
CRFR2-BP ag: CRF-BP/CRF-R2 complex agonism | hit rate 0.46% among 350,000 | activation, % at 13.2 µM | HEK293 CRF-R2/CRF-BP, calcium dye fluorescence (FLIPR); percent of saturating CRF peptide response | AID 588473;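 active = activation of at least 50%, plus an integration ratio under a set limit after plate pattern correction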;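 note: plate controls were neutral control wells without compound for no effect and CRF at EC100 for full effect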
Myeloid diff MLP: promotes myeloid progenitor differentiation; calls only at 10 µM; hit rate 1% among 360,000; ER-HoxA9 myeloid progenitors, lysozyme-GFP differentiation, flow cytometry;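 active = normalized GFP-positive differentiation at or above the plate's own cutoff, the solvent-only control mean plus 3 SD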;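 note: cells exposed to compound for four days before flow analysis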
CRFBP-R2 block: blocks CRF-induced signaling of the CRF-BP/CRF-R2 complex | HEK293 CRF-R2/CRF-BP, CRF-induced calcium fluorescence | inhibition, % at 11.8 µM | hit rate 0.59% among 350,000 | AID 588475;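 active = inhibition of the ligand-induced calcium signal above about 50% at the single tested concentration, limit read from the data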
The depositor's hits bear a star; i = inactive; · = no result shown; + = active, no number. Most compounds without a hit are left out; they make up all but 2.2% or so of the library.

SMILES	cardiac RTF act	RTF Ca sens inh	CRFR2-BP ag	Myeloid diff MLP	CRFBP-R2 block
Fc1ccc(/C=N/NC2=Nc3cccc4cccc2c34)cc1	-3.3	-6.2	-0.2	+	-29.6
CC(C)OC(=O)c1c2c(n3ccccc13)C(=O)c1ccccc1C2=O	19.4	-15.5	181.6*	i	-165.2
CCOC(=O)CSc1ccc2ccccc2n1	6.5	-13.3	-3.3	i	10.7
O=C1N=C(N2CCCCC2)S/C1=C\c1ccc(Br)cc1	0.1	-6.3	0.0	i	11.4
CC1=CN2C(=NC(=O)CC2(C)C(=O)N(CC(=O)NC2CCCC2)c2ccccc2C)C=C1 (stereo not drawn)	-0.9	3.6	0.0	i	54.2*
C[C@@H]1CCCCO[C@@H](CN(C)Cc2ccccc2)[C@@H](C)CN([C@H](C)CO)C(=O)c2cc(N(C)C)ccc2O1	·	·	-0.5	i	-6.8
COc1ccc(S(=O)(=O)N2CCCC(C(=O)NCc3ccc(F)cc3)C2)cc1 (stereo not drawn)	-3.7	10.3	-0.3	i	-3.6
Cc1ccc(C(=O)N[C@H](C(=O)Nc2sccc2C(N)=O)C(C)C)cc1	-2.1	-13.2	-0.3	+	-7.6
Nc1nccc(SCc2ccc(Cl)cc2Cl)n1	5.2	-2.0	-0.4	i	-19.4
CC1CCC/C(=C\Nc2ccc(O)cc2)C1=O (stereo not drawn)	4.6	-7.2	0.4	+	-27.6
O=C(CCS(=O)(=O)c1ccccc1)Nc1nc(-c2ccc(F)cc2)cs1	-1.8	-4.3	-1.7	+	-9.9
c1ccc(Nc2ccc3c4c(cccc24)CC3)cc1	51.6*	-93.5	0.3	+	-5.2
CCCCCN1C(=O)/C(=C/c2c(N3CCc4ccccc4C3)nc3ccccn3c2=O)SC1=S	7.4	-17.3	3.4	+	-27.6
O=C1NC(=S)S/C1=C/c1ccc(OC(=O)c2ccco2)cc1	0.5	4.2	-1.1	+	44.6
CC(=O)c1cccc(NC(=O)/C(=C\c2cccnc2)NC(=O)c2ccc(C)cc2)c1	-0.7	-3.7	1.2	i	-8.2
Fc1cccc(NC(=S)N2CCn3cccc3C2c2cccnc2)c1 (stereo not drawn)	6.2	-2.3	2.3	i	-10.8
COc1cc(-c2nnc(SCC(=O)N(Cc3ccccc3)C(C)(C)C)o2)cc(OC)c1OC	6.0	-8.8	-0.4	+	39.0
COc1cccc(CNc2nc3cc(-c4cnn(Cc5ccccc5)c4)sc3c(=O)n2C)c1	·	·	·	i	·
CCN(C(=O)c1ccc(C(C)(C)C)cc1)c1nnc(Cn2nnc3ccccc32)s1	0.1	-6.6	-1.1	+	8.7
O=C(Nc1ccccc1NC(=O)NC1CCCCC1)NC1CCCCC1	-1.7	-3.2	0.4	i	21.5
NC(=S)NNC(=O)C12CC3CC(CC(C3)C1)C2	-0.9	6.8	125.1*	i	-26.2
Cc1ccc(S(=O)(=O)N2[C@H](CC(=O)c3ccc(Cl)c(Cl)c3)OC[C@@H]2C)cc1	·	·	·	i	·
Cn1c(=O)c(/C=C/c2ccc(F)cc2)nc2ccccc21	-1.0	-4.8	4.5	i	-0.2
COc1ccc(NC(=O)CCC(=O)Nc2nnc(C3CCCCC3)s2)c(OC)c1	-4.2	1.3	-1.2	i	-4.7
Cc1cccc(N2C(N)=NC(N)=NC23CCCCC3)c1	-8.8	3.8	3.2	+	51.6*
COc1ccccc1-n1cc(C(=O)c2cc(Cl)ccc2O)cc(C#N)c1=O	7.4	-7.5	6.3	i	17.9
Cc1cc(C)c2[nH]c(C)c(CN3CCCCCC3)c(=O)c2c1	1.5	-19.8	1.5	+	4.5
N#Cc1ccc(NC(=O)C2=COCCO2)cc1	-2.6	-1.6	0.4	i	-2.5
CC(C)CNS(=O)(=O)c1ccc(CCC(=O)NCc2cccnc2)cc1	5.2	2.8	-0.5	+	11.0
COc1ccc([C@@]23Oc4cc(OC)cc(OC)c4[C@]2(O)[C@H](O)[C@H](C(=O)N(C)C)[C@H]3c2ccccc2)cc1	2.3	-4.2	3.7	·	0.9
